Measurements from PubChem BioAssay AID2685 (National Center for Advancing Translational Sciences (NCATS), 2010).
The campaign covered roughly 320,000 compounds. About 2,100 (0.66%) were called active. Roughly 53% stayed inconclusive and do not appear here. The sample holds actives, similar compounds and a random draw of the others, so the mix is not that of the screen. Calls come from the whole dose curve; as a rule, active = well fitted inhibition curve with a large enough effect in the signal ratio, with a control signal flat (not every such curve was filed as active); inconclusive = small, poorly fitted or top-dose-only effect, or effect the other way, or a change in a side signal; inactive = flat fitted curve, though single readings scatter; the % refers to the signal ratio.
Potency is the fitted concentration of half-maximal effect.

Experiment: qHTS Assay for Lipid Storage Modulators in Drosophila S3 Cells;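 for cell number change: cells counted by Cell Tracker Red CMTPX staining in the red channel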; for lipid storage change, negative = inhibition: % is set by controls: 0 for no effect and ±100 for the full control effect
Conditions: BODIPY lipid droplet fluorescence, 18-24 h, cells fed with added oleic acid; cell number change: measured here: cell count max response; series mostly up to 46.1 µM; lipid storage change, negative = inhibition: at the top concentration
Summary of the method: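 Drosophila S3 cells got compounds at several concentrations plus oleic acid (400 uM solution). Laser-scanning cytometry with 488 nm excitation read lipid droplets at 500-530 nm and cells at 575-640 nm. Percent activity was relative to 20 uM Triacsin C.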
For `CC1=[N+]([O-])C(C)(C)C(C)N(O)C1=O` (stereo not given), the “lipid storage change, negative = inhibition” value was -12.1% (inactive) and the cell number change was 1.53%. In the case of `COc1ccc(N(CC(=O)N/N=C/c2cc3ccc(OC)cc3nc2Cl)S(=O)(=O)c2ccccc2)cc1`, the “lipid storage change, negative = inhibition” value is reported as 6.18% (inactive) and the cell number change is reported as 5.98%. For `CNS(=O)(=O)c1cccc2cccnc12`, the cell number change was 10% and the lipid storage change, negative = inhibition was 11.3% [at 9.22 µM] (inactive). For `Cc1nc2ccccc2n1CCOc1ccc(F)cc1`, the “lipid storage change, negative = inhibition” value was 9.98% (inactive) and the cell number change was -21.4%. With `Cn1cc(S(=O)(=O)N2CCOCC2)cc1C(=O)Nc1cccc(Cl)c1` the Potency was 7.31 µM (active) and the cell number change was -6.63%. With `Cc1ccc(NC(=O)c2cc([N+](=O)[O-])ccc2N2CCOCC2)cc1S(=O)(=O)N(C)C` the “lipid storage change, negative = inhibition” value was 3.55% (inactive) and the cell number change was 9.84%. In the case of `O=C(O)c1cccc(NC(=S)NC(NC(=O)c2cccc([N+](=O)[O-])c2)C(Cl)(Cl)Cl)c1` (stereo not given), the “lipid storage change, negative = inhibition” value is reported as -6.68% (inactive) and the cell number change is reported as -10.1%. For `COc1ccc(NS(=O)(=O)CC23CCC(CC2=O)C3(C)C)cc1` (stereo not given), the “lipid storage change, negative = inhibition” value was -15.4% (inactive) and the cell number change was 6.22%. With `Nc1c(C(=O)NCCc2ccccc2)nnn1Cc1ccc(Cl)cc1` the “lipid storage change, negative = inhibition” value was 8.7% (inactive) and the cell number change was -16.5%. For `CCOC(=O)N1CCC(N(CCN(C)C)C(=S)Nc2ccccc2OC)CC1`, the “lipid storage change, negative = inhibition” value was 1.39% (inactive) and the cell number change was 7.57%. For `COc1ccccc1NC(=O)COC(=O)/C=C/c1ccc2c(c1)OCO2`, the “lipid storage change, negative = inhibition” value was 3.62% (inactive) and the cell number change was 18%. For `CCC(=O)Nc1ccc(NC(=O)CSc2nnc(-c3ccco3)n2C)cc1`, the “lipid storage change, negative = inhibition” value was -25.5% (inactive) and the cell number change was 8.55%. In the case of `COC(=O)c1c(NC(=O)c2ccc(N(C)S(=O)(=O)c3ccc(C)cc3)cc2)sc2c1CCCC2`, the “lipid storage change, negative = inhibition” value is reported as 8.28% (inactive) and the cell number change is reported as -4.01%. With `Cc1cccc(NC(=O)NC(C)C(c2ccccc2)N2CCN(C)CC2)c1` (stereo not given) the “lipid storage change, negative = inhibition” value was 4.89% (inactive) and the cell number change was -13.4%. For `COc1ccc(S(=O)(=O)N2CCCC2)c2ccccc12`, the “lipid storage change, negative = inhibition” value was 4.12% (inactive) and the cell number change was 12.2%. With `Cc1ccc(S(=O)(=O)N(CC(=O)NC2CC2)c2ccc(C)c(Cl)c2)cc1` the “lipid storage change, negative = inhibition” value was -26.3% (inactive). In the case of `Cc1ccc(CN2C(=O)/C(=C3\SC(N4CCOCC4)=NC3=O)c3cc(Br)ccc32)cc1`, the “lipid storage change, negative = inhibition” value is reported as -0.115% (inactive) and the cell number change is reported as 15.8%. In the case of `O=C(CC(c1ccccc1)c1ccccc1)NCc1cccnc1`, the “lipid storage change, negative = inhibition” value is reported as 0.894% (inactive) and the cell number change is reported as -6.85%. In the case of `Cc1ccc2nc(-c3ccc4c(c3)NC(=O)CO4)cn2c1`, the “lipid storage change, negative = inhibition” value is reported as 2.78% (inactive) and the cell number change is reported as 4.69%. With `CC(=O)c1cccc(NC(=O)c2ccc(C(=O)Nc3cccc(C(C)=O)c3)nc2)c1` the “lipid storage change, negative = inhibition” value was -11.2% (inactive) and the cell number change was 0.877%. For `CN1CCN(CCCNC(=S)Nc2ccc(F)c(Cl)c2)CC1`, the “lipid storage change, negative = inhibition” value was 26.4% (inactive). In the case of `COc1ccc(OC)c(N(CC(=O)NCCSC2CCCCC2)S(=O)(=O)c2ccccc2)c1`, the Potency is reported as 14.6 µM (active) and the cell number change is reported as -18.5%. In the case of `COc1cc(/C=C/C(=O)N2C(=O)c3cccc(N)c3C2=O)cc(OC)c1OC`, the Potency is reported as 5.17 µM (active) and the cell number change is reported as -14.5%. With `CN(CC(=O)Nc1ccc(Cl)cc1)CC(=O)Nc1ccc(C(N)=O)cc1` the “outcome” value was “inactive” and the cell number change was -11%. With `COC(=O)CON1C(=O)c2ccccc2C1=O` the Potency was 25.9 µM (active) and the cell number change was -16.7%. In the case of `O=C(CSc1ccccc1)NCc1ccco1`, the “lipid storage change, negative = inhibition” value is reported as 6.48% (inactive) and the cell number change is reported as -1.34%.
